Entries with a potency or affinity are not part of this list.
Experiments:
Klebsiella pneumoniae = details: Concentration 32 ug.mL-1;; ASSAY_TEST Inhibition of Bacterial Growth; detection method Absorption (OD600); MEDIA CAMHB; plate type 384well; NBS; CORNING #3640; time 18 hr
Candida albicans = details: Concentration 32 ug.mL-1; ASSAY_TEST Inhibition of Fungal Growth; detection method Absorption (OD530)
Cryptococcus neoformans = details: Concentration 32 ug.mL-1; ASSAY_TEST Inhibition of Fungal Growth; detection method Resazurin; Absorption (OD600-OD570); plate type 384well; NBS; CORNING #3640

| Compound | Inhibition (Klebsiella pneumoniae) | Inhibition (Candida albicans) | Inhibition (Cryptococcus neoformans) |
| --- | --- | --- | --- |
| COc1ccc(N2CCN(C(=O)Cn3nc4c(Sc5cccc(C)c5)nccn4c3=O)CC2)cc1 | -3.27% | 1.08% | -17.29% |
| C=Cc1ccc(Cn2nc3c(=O)n(-c4ccc(C)c(C)c4)ccn3c2=O)cc1 | 9.34% | 3.74% | -5.84% |
| CCOc1ccc(C(=O)CSc2nnc3c(=O)n(-c4ccc(Br)cc4)ccn23)cc1 | 15.85% | 8.18% | -11.96% |
| Cc1cccc(NC(=O)CSc2nnc3c(=O)n(-c4ccccc4)ccn23)c1 | 3.26% | 1.31% | -14.94% |
| O=c1c2sccc2n2c(=O)n(Cc3cccc(Cl)c3)nc2n1CCc1ccccc1 | 11.95% | 1.58% | -33.74% |
| O=C(Cn1nc2c(SC3CCCCC3)nccn2c1=O)Nc1ccc(F)c(Cl)c1 | 0.9% | 5.93% | -24.22% |
| Cc1cc2nn(CC(=O)N3CCOCC3)c(=O)n2c(Nc2ccc(C)c(F)c2)n1 | 15.3% | 1.38% | -5.57% |
| Cc1ccc(-c2cc3c4nn(CC(=O)N5CCN(c6ccccc6F)CC5)c(=O)n4ccn3n2)cc1C | 10.7% | 3.33% | -14.81% |
| Cc1cc(C)cc(Oc2nc3ccccc3n3c(=O)n(CC(=O)Nc4ccc5c(c4)OCO5)nc23)c1 | 6.8% | 46.24% | -19.74% |
| CCCCOc1ccc(-c2cc3c4nnc(SCC(=O)Nc5ccc(OC)cc5)n4ccn3n2)cc1 | 6.75% | 3.4% | -13.28% |
| COc1cccc(CN(c2ccc(F)cc2)S(=O)(=O)c2cccn3cnnc23)c1 | -0.69% | -0.06% | -1.54% |
| Cc1cc(NC(=O)CSc2nc3ccccc3n3cnnc23)ccc1Br | 14.4% | 4.71% | -40.95% |
| Cc1ccc(NC(=O)Cn2nc3ccc(-c4ccccc4)nn3c2=O)cc1 | 0.91% | 16.23% | -12.72% |
| CC(C)c1nnc2c(SCC(=O)Nc3ccc(F)cc3F)nc3ccccc3n12 | 13.12% | -0.24% | -26.87% |
| COC(=O)c1cccc(NC(=O)Cn2nc3ccc(-c4ccc(C)c(C)c4)nn3c2=O)c1 | 6.94% | 2% | -13.54% |
| CCCNC(=O)Cn1nc2n(Cc3cccs3)c(=O)c3sccc3n2c1=O | 9.05% | -0.4% | -15.54% |

| Compound | Inhibition (Klebsiella pneumoniae) | Inhibition (Candida albicans) | Inhibition (Cryptococcus neoformans) |
| --- | --- | --- | --- |
| N#Cc1ccc(NC(=O)Cn2nc3c(SC4CCCCC4)nccn3c2=O)cc1 | 10.51% | 3.23% | -20.35% |
| Cc1ccc(Cl)cc1NC(=O)CSc1nnc2c(=O)n(-c3ccccc3)ccn12 | 9.22% | 2.4% | -17.19% |
| O=C(Cn1nc2ccc(Sc3cccc(F)c3)nn2c1=O)Nc1cccc(Cl)c1 | -3.42% | 11.97% | -3.34% |
| Cc1ccc(-c2cc3c4nnc(CCC(=O)N5CCN(c6ccccc6F)CC5)n4ccn3n2)cc1C | 8.56% | 3.28% | -23.24% |
| Cc1cc2nn(CC(=O)Nc3ccccc3C)c(=O)n2c(Nc2ccc(F)c(C)c2)n1 | 13.6% | 21.67% | -6.31% |
| Cc1cc2nn(CC(=O)Nc3ccc(F)cc3C)c(=O)n2c(Nc2ccc(F)cc2)n1 | 7.08% | 9.27% | -2.95% |
| Cc1cc(C)cc(N(Cc2cccc(F)c2)S(=O)(=O)c2cccn3c(C)nnc23)c1 | 2.61% | 2.81% | -7.1% |
| COc1ccccc1N1CCN(C(=O)CSc2nc3ccccc3n3cnnc23)CC1 | 8.29% | 2.74% | -5.08% |
| COc1cccc(Oc2nccn3c(=O)n(CC(=O)NCc4ccc(SC)cc4)nc23)c1 | 15.38% | 2.58% | -5.89% |
| CC(C)c1ccc(NC(=O)Cn2nc3c(N4CCCC4)nccn3c2=O)cc1 | 11.79% | 2.06% | -12.68% |
| Cc1nnc2c(SCC(=O)Nc3ccc(C#N)cc3)nc3ccccc3n12 | 5.06% | -1.44% | -16.12% |
| Cc1cccc(Cn2nc3n(CCc4ccccc4)c(=O)c4sccc4n3c2=O)c1 | 3.95% | -1.37% | -11.78% |
| C=Cc1ccc(CN(c2ccc(F)cc2)S(=O)(=O)c2ccc3nnc(C)n3c2)cc1 | 5.5% | 1.83% | -7.48% |
| Cc1ccc(-c2cc3c4nn(CC(=O)N5CCN(c6ccc(F)cc6)CC5)c(=O)n4ccn3n2)cc1C | 7.51% | 1.65% | -26.79% |
| COc1ccc(-c2cc3c4nnc(CCC(=O)N5CCN(c6ccccc6F)CC5)n4ccn3n2)cc1 | 15.22% | 2.19% | -8.32% |
| CCc1ccc(N(Cc2ccc(C)cc2)S(=O)(=O)c2cccn3c(CC)nnc23)cc1 | 2.26% | 5.38% | -7.79% |

Source: ChEMBL document CHEMBL4513146, “CO-ADD screening of Karazin Kharkiv National University (Ukraine) compounds”
